From PubChem
DT40 TDP1 no CPT – qHTS for Inhibitors of human tyrosyl-DNA phosphodiesterase 1 (TDP1): qHTS in cells in absence of CPT; DT40 Tdp1-/- hTDP1 cells, no CPT, ATP luminescence, 48 h; Potency, µM (doses to about 46.2 µM), for inactives: top-dose activity change, negative = growth inhibition, hits mostly inhibitors; 420,000 compounds, 15% hits; further: potency means the concentration at half of the fitted maximal effect; nearly all actives have a fitted effect of over 55% in size
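Stably hTDP1-transfected Tdp1-null chicken DT40 cells were treated with library compounds minus camptothecin and grown for at least 48 hr at 37 °C, after which cellular ATP was quantified by luminescence.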
HT1080-NT tox – kills 2HG-producing HT-1080-NT fibrosarcoma cells; HT-1080-NT fibrosarcoma viability, CellTiter-Glo ATP luminescence, 48 h; Potency, µM (series often up to 46.1 µM), for inactives: at the top dose activity, negative = less viability, hits mostly cytotoxic; 360,000 compounds, 1.6% hits; AID 686970;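 further: NT is the 2HG producing partner of a matched IDH1 knockdown line; potency means the concentration at half of the fitted maximal effect; 0% = DMSO-treated cells and -100% = media-only wells without cells; nearly all actives have a fitted effect of over 55% in size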
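Viability by CellTiter-Glo luminescence after 48 h compound exposure at 37C of HT-1080-NT cells (750/well, RPMI, 5% FBS). % activity scaled between DMSO wells and medium-only wells, then curve-fitted and categorized by curve class.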
HT1080 IDH1KD tx – HT-1080 IDH1 knockdown cell toxicity (counter line). HT-1080 IDH1 knockdown viability, ATP luminescence, 48 h. Potency, µM (top dose mostly 46.1 µM), without a hit: at the top dose activity, negative = toxicity, usual class: cytotoxic. 360,000 compounds, 2% hits. AID 686971;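 further: potency means the concentration at half of the fitted maximal effect; 0% = DMSO wells and -100% = cell-free medium wells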
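After a 2 h attachment period, IDH1KD HT-1080 cells took pin-transferred compound for 48 h at 37 °C; ATP-based luminescence after 10 min room-temperature reagent incubation reported viability.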
IL-1B inflam inh – inhibitors of inflammasome signaling (IL-1 beta secretion); 360,000 compounds, 4.7% hits; activity change, % at 57.5 µM; THP-1 LPS/ATP IL-1B secretion, AlphaLISA, 16 h; hits give low values; in the data active means activity change below about -50%; inconclusive means mostly about -30% to -49%
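Secreted IL-1B measured by AlphaLISA bead assay after 16 h compound exposure of THP-1 cells; compounds (final up to 57.5 uM) added 1 h before LPS (250 ng/mL) and ATP (1.25 mM) stimulation; lower signal means less secretion.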
uPA generation – blocks generation of uPA at the cell surface. cell surface uPA generation assay, qHTS. Potency, µM (highest dose often 38.3 µM), for inactives: at the top dose activity change, negative = inhibition, actives largely listed as inhibitors. 330,000 compounds, 0.31% hits. AID 540303; active means well fitted inhibition curve with a large enough effect; inconclusive means small, poorly fitted or top-dose-only effect; inactive means no such curve, though single readings can be large or run the other way; tested in mouse RAW 264.7 cells; further: potency means the concentration at half of the fitted maximal effect; nearly all actives have a fitted effect of over 55% in size
TDP1 cell CPT – DT40-hTDP1 cell growth loss with CPT; AID 686979; Potency, µM (titrated, usually from 46.2 µM), for the others: at the top dose activity change, negative = growth inhibition, usual class: inhibitors; 420,000 compounds, 12% hits; chicken DT40 Tdp1-/-;hTDP1 cells + 20 nM CPT, ATP luminescence, 48 h; further: potency means the concentration at half of the fitted maximal effect; nearly all actives have a fitted effect of over 55% in size
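Chicken DT40 Tdp1-/- cells stably complemented with human TDP1 were seeded at 400 cells/well in medium containing 20 nM camptothecin, exposed to pin-transferred compounds, and grown at 37 °C for at least 48 hr. Viability was read as ATP luminescence.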
The depositor's hits bear a star; u = inconclusive; x = not tested or not shown; ! = a repeat was not active; [ ] = dose if it differs, or a comment. In the library only some 19% were active in any assay of this set; here they are far more common. Unless noted, the call rests on the fitted dose curve; in most records, active means well fitted curve in the direction sought with a large enough effect; inconclusive means small, poorly fitted or top-dose-only effect, or another doubt; inactive means no such curve, though single readings can be large; an effect the other way counts as inactive or inconclusive. Unless noted, on the % scale 0 is the no-effect control and ±100 the full control effect.

SMILES | DT40 TDP1 no CPT | HT1080-NT tox | HT1080 IDH1KD tx | IL-1B inflam inh | uPA generation | TDP1 cell CPT
C[C@H](CO)N1C[C@H](C)[C@@H](CN(C)S(=O)(=O)c2cccs2)Oc2ccc(NC(=O)Nc3ccc(C(F)(F)F)cc3)cc2C1=O | 18.4µM* | u | -60.6% | -2.4 | u | 16.4µM*
C[C@H]1O[C@@H](O[C@H]2[C@@H](O)C[C@H](O[C@H]3[C@@H](O)C[C@H](O[C@H]4CC[C@]5(C)C6CC[C@]7(C)[C@@H](C8=CC(=O)OC8)CC[C@]7(O)C6CC[C@@H]5C4)O[C@@H]3C)O[C@@H]2C)C[C@H](O)[C@@H]1O (stereo not given in full) | 0.376µM* | x | x | x | x | 0.335µM*
O=[N+]([O-])c1ccc(N2CCCC2)c(F)c1Br | 23.1µM* | 1.4% | 0.3% | -5.6 | -3.6% | 13µM*
CCO[C@@H]1OC(C(=O)NCc2ccccc2)=C[C@H](c2csc3ccccc23)[C@H]1CCCO | u | u | -28.3% | u | u | u
CN(C)S(=O)(=O)N1CCC(Oc2cccc(C(=O)NCCC3=CCCCC3)c2)CC1 | u | -24.5% | -22.4% | 0.0 | u | 16.4µM*
C[C@H]1CCC[C@H](O)CCCCCc2cc(O)cc(O)c2C(=O)O1 | 18.4µM* | -18.4% | u | -19.3 | u | 14.6µM*
CC1([N+](=O)[O-])COP(=O)(Nc2cccc(Br)c2)OC1 (stereo not given) | u | 1.5% | 8.0% | -16.4 | 1.9% | -10.6%
O=[N+]([O-])c1ccc(Nc2ccccc2)cc1 | -20.0% | -1.9% | -5.4% | 2.7 | -22.6% | u
Fc1cccc(CCNCc2ccccn2)c1 | -10.7% | -0.6% | 4.9% | 12.1 | -3.3% | -13.0%
CN1/C(=C\C=C2C(=O)NC(=O)NC2=O)C(C)(C)c2ccccc21 | -28.4% | u | u | -7.7 | u | u
CCCCCn1c(=O)c(C(=O)Nc2ccccc2S(N)(=O)=O)c(O)c2ccccc21 | 4.61µM* | -16.7% | u | u | -12.6% | 6.51µM*
C[C@H](CN1CCOCC1)C(C(=O)N1CCCC1)(c1ccccc1)c1ccccc1 | 41.8µM* | x | x | x | x | u
O=C(O)C1Cc2ccccc2N2CCCC12 (stereo not given) | -7.4% | -12.1% | -7.4% | 65.6 | 0.8% | -27.5%
Cc1nc2ccc(Nc3nc4cc(S(=O)(=O)N5CCOCC5)ccc4o3)cc2s1 | 18.4µM* | -5.2% | -2.7% | -3.6 | -4.5% | 16.4µM*
O=C1NC(=O)N(c2ccc3c(c2)OCO3)C(=O)/C1=C/c1cccs1 | u | 4.4% | -13.1% | -103.8* | 2.8% | u
CCCCCn1c(=O)c(C(=O)NCc2ccc(Cl)cc2)c(O)c2ccccc21 | u | 2.6% | 0.5% | 21.6 | 4.9% | u
CC(=O)OC1CC2(C)C(C(C)=O)CCC2C2CCC3=CC(=O)CCC3(C)C12 (stereo not given) | u | 6.9% | 7.4% | -15.0 | 5.1% | u
CCOC(=O)C(=CNc1ccc(C(O)(C(=O)OCC)C(F)(F)F)cc1C)C(=O)OCC (stereo not given) | 11.6µM* | -14.9% | -13.3% | -12.2 | -12.7% | 20.6µM*
O=C(Nc1ccc(Cl)cc1)N1CC1 | 14.6µM* | 8.3% | -5.6% | -5.1 | -1.9% | 8.2µM*
CCC(=NCc1ccco1)c1c(O)n(C2CCCCC2)c(=O)[nH]c1=O | u | -13.6% | -4.5% | -1.3 | -5.0% | 23.1µM*
CN1CCN(CCOC2c3ccccc3CSc3ccc(Cl)cc32)CC1 (stereo not given) | 16.4µM* | 16.4µM* | u | -87.1* | -15.8% | u
C=C(C)c1cc2cc(C(C)=O)c(O)cc2o1 | -3.5%[9.04 µM] | x | x | x | x | 9.1%[9.04 µM]
C[C@]12c3[nH]c4ccc(Cl)cc4c3CCN1C(=O)[C@@H](CC(=O)NCc1ccco1)C[C@@H]2C(=O)N1CCCCC1 | 5.8µM* | -11.0% | u | -55.0* | u | 6.51µM*
C[C@]12CCC3C(CC[C@H]4C[C@@H](O)CC[C@]34C)C1CC[C@@H]2OC(=O)[C@H](N)CCCCN (stereo not given in full) | u | -21.7% | -0.7% | -72.3* | -12.2% | u
CCON=O | u | x | x | x | x | 0.0944µM*
SMILES | DT40 TDP1 no CPT | HT1080-NT tox | HT1080 IDH1KD tx | IL-1B inflam inh | uPA generation | TDP1 cell CPT
COCCn1c(O)c(/C=N/NC(=O)CSC(=S)N2CCCC2)c(=O)[nH]c1=S | 9.7% | 8.1% | 3.3% | -10.0 | u | -6.7%
COc1ccc(C(=O)N2CCOCC2)cc1S(=O)(=O)N1CCC(C)CC1 | -10.3% | 14.4% | 14.6% | 12.8 | 2.9% | -2.9%
COc1ccc(S(=O)(=O)N2CCOCC2)cc1NC(=O)COC(=O)Cc1ccccc1 | 25.6% | -3.5% | -1.4% | -7.6 | u | -1.2%
N[C@H](CO)Cc1ccccc1 | 1.0% | -10.6% | 29.1µM* | 13.8 | -6.4% | 17.1%
C#CCOc1ccc(OC)cc1C(c1c(C)[nH][nH]c1=O)c1c(C)[nH][nH]c1=O | u | 5.8% | -1.3% | -9.9 | -1.7% | 14.9%
CN(C)Cc1c[nH]c2cc([N+](=O)[O-])ccc12 | -2.9% | 4.7% | -9.2% | -6.2 | -0.9% | -2.1%
COc1ccc(-c2ccc3c(c2)CN(C(=O)NC2CCCCC2)Cc2cnnn2-3)cc1 | u | u | u | -52.8* | x | u
CC(C)(C)n1nnnc1C(c1ccccc1)N1CCC2(CC1)C(=O)NCN2c1ccccc1 (stereo not given) | u | -1.1% | 1.8% | 0.0 | x | u
O=C(NP(=O)(N1CC1)N1CC1)c1cc(I)ccc1I | 2.31µM* | -0.7% | -5.5% | 24.3 | 7.1% | 1.46µM*
c1ccc(CNc2c3c(nc4ccccc24)CCC3)cc1 | 14.6µM* | u | u | -93.2* | -4.4% | u
C[C@]12CC[C@H]3[C@@H](CC[C@@]45O[C@@H]4C(O)=C(C#N)C[C@]35C)[C@@H]1CC[C@@H]2O | u | x | x | x | x | -23.8%
COc1ccc(C2CC(=O)Oc3c2c(=O)oc2ccccc32)c(OC)c1OC (stereo not given) | -2.6% | x | x | x | x | -11.9%
CS(=O)(=O)c1ccc(C2=C(CNC(=O)c3ccc([N+](=O)[O-])cc3)[C@H]3CC[C@@H](C2)N3Cc2ccccc2)cc1 | -25.6% | -11.6% | -10.0% | -17.4 | x | -17.8%
CCOC(=O)C1=C(C)OC(N)=C(C#N)C12C(=O)N(C)c1ccccc12 (stereo not given) | -7.9% | 4.5% | -0.3% | 17.3 | 6.3% | 6.0%
CCOc1ccc(Nc2c(S(=O)(=O)c3ccc(C)cc3)cnc3ccccc23)cc1 | u | x | x | x | x | 16.4µM*
CNC(=O)O/N=C(/C)SC | -3.2% | x | x | x | x | -5.2%
